Several values for one entry are separate records, joined by “and”; a condition that tells them apart may be missing. Equal values may be shown once. Screen size: about 390,000 compounds; about 150 (0.038%) were called active. Inconclusive results (about 3%) are left out. The call rests on the fitted dose curve; in most records, active means well fitted inhibition curve with a large enough effect; inconclusive means small, poorly fitted or top-dose-only effect; inactive means no such curve, though single readings can be large or run the other way. The entries come from a sample that favours actives as a whole. Some compounds were tested as several samples or in several runs, with calls that do not always agree.
What follows are compounds tested against Regulator of G-protein signaling 4 (Homo sapiens) (UniProt P49798) (assay: Inhibitors of Regulator of G Protein Signaling (RGS) 4: qHTS). Details: Transcreener GDP fluorescence polarization, RGS4-accelerated GTP hydrolysis; series mostly up to 114 µM; activity change, negative = inhibition: at the top concentration.
Sequence of Regulator of G-protein signaling 4 (Homo sapiens) (P49798 whole entry, looked up): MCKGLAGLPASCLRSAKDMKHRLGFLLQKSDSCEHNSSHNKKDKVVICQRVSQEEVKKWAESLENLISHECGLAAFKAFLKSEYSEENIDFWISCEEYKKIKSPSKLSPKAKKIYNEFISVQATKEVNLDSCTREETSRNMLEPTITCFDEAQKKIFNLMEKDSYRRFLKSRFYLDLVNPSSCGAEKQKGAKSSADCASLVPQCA
Procedure, shortened: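 MLSMR compounds (23 nl, pin-transferred) preincubated 10 min at room temperature with a 500nM (2x) first reagent, then RGS4 at 900nM (2x) plus Transcreener GDP mix added; fluorescence polarization (620/688 nm) read before and after 90 min at 30 °C.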
Further: nearly all actives have a fitted effect of over 75% in size.
On the % scale 0 is the no-effect control and ±100 the full control effect; potency means the concentration at half of the fitted maximal effect.

Structure (SMILES)	activity change, negative = inhibition	Potency
COC(=O)c1cc2occc2n1Cc1nc(-c2ccc(C)cc2)oc1C	12.1% (inactive)	–
Cc1ccc(Cl)cc1N1CCN(S(=O)(=O)c2cc3[nH]c(=O)c(=O)[nH]c3cc2C)CC1	-20% (inactive)	–
Cc1ccc(N(C)C(=O)C2CCN(S(=O)(=O)c3ccc4c(c3)CCCN4C(=O)C3CCC3)CC2)cc1	-18.2% (inactive)	–
Oc1ccc(Cl)cc1C1C=C(c2ccc3c(c2)OCO3)NC(c2ccc(F)c(Br)c2)N1 (stereo unspecified)	-52.5% (inactive)	–
CCC(=O)Nc1cccc(C(=O)OCc2cc(=O)n3nc(CC)sc3n2)c1	-4.68% (inactive)	–
CCOC(=O)c1[nH]c(C)c(CCC(=O)NCc2ccccc2C)c1C	19.7% (inactive)	–
O=C(c1ccc(F)cc1)C1CCN(CCCCc2ccccc2)CC1	80.5% [at 56.9 µM] (inactive)	–
Cc1ccc(Nc2nnc(-c3ccc(C)c(S(=O)(=O)N4CCCCC4)c3)c3ccccc23)cc1	-9.78% (inactive)	–
O=C(Nc1ccccc1)N[C@H]1C[C@H](C(=O)O)Nc2cc(Cl)cc(Cl)c21	-585% [at 56.9 µM, above what the read-out allows, likely interference] (inactive)	–
COc1cc(OC)c2c(C)cc(=O)oc2c1C(CCN1CCCCC1)c1ccc(N(C)C)cc1 (stereo unspecified)	0.18% (inactive)	–
C=CC1(C)CC(=O)C2(O)C(C)(O1)C(OC(C)=O)C(O)C1C(C)(C)CCC(O)C12C (stereo unspecified)	-6.89% [at 56.9 µM] (inactive)	–
COc1ccc(CC(=O)NCCc2sc3nc(-c4ccc(OC)cc4)nn3c2C)cc1	23.7% (inactive)	–
CC(C)CC(NS(=O)(=O)c1ccc2c(c1)oc(=O)n2C)C(=O)NCc1ccccc1Cl (stereo unspecified)	9.93% (inactive)	–
CCC(=O)N1CCc2cc(Br)cc(S(=O)(=O)CCC(=O)NCCc3ccc(OC)c(OC)c3)c21	-31.3% (inactive)	–
Cc1nc(SCC(=O)N2CCN(c3ccccc3)CC2)[nH]c(=O)c1C	19.3% (inactive)	–
Cc1ccc(F)cc1S(=O)(=O)N1CCC(c2nc3ccccc3s2)CC1	-18.9% (inactive)	–
COc1ccc2c(C)c(CCC(=O)NCc3ccc(OC)c(OC)c3)c(=O)oc2c1	-14.1% (inactive)	–
COc1ccc2ncc3c(-c4ccc(C)c(C)c4)nn(CC(=O)NC4CCCC4)c3c2c1	26.8% (inactive)	–
CC(C)NC(=O)C1CCC(Cn2c(=O)c3sccc3n(Cc3ccc(F)cc3)c2=O)CC1 (stereo unspecified)	11.4% (inactive)	–
Cc1ccc2nc(/C(C#N)=C/c3ccc(-c4ccc(C(=O)OC(C)C)cc4)o3)[nH]c2c1	2.62% (inactive)	–
COc1ccc(CCn2c3c(c(=O)[nH]c2=S)CN(C(C)C)CN3)cc1OC	-5.94% (inactive)	–

Structure (SMILES)	activity change, negative = inhibition	Potency
Cn1c(C(=O)N2CCC(C(=O)N3CCN(c4ccccc4)CC3)CC2)cc2sccc21	8.86% (inactive)	–
Cc1cccc(NC(=O)CSc2ncc(-c3ccccc3)[nH]2)c1C	12.9% (inactive)	–
CCn1c(CN2CCC(C)CC2)nc2cc(NC(=O)c3ccccc3[N+](=O)[O-])ccc21	-7.66% (inactive)	–
Cc1ccc(SCC(CC(C)C)N2CCN(CCc3ccccc3)CCC2=O)cc1 (stereo unspecified)	22% (inactive)	–
Cc1c(CCNC(=O)c2ccc(C(F)(F)F)cc2)sc2nc(-c3ccc(F)cc3)nn12	-4.84% (inactive)	–
O=C(NCCc1ccc(Cl)cc1)C1CCCN1C(=O)NCc1ccccc1 (stereo unspecified)	0.986% (inactive)	–
CC1CCCN(S(=O)(=O)c2ccc3[nH]c(=O)cc(C(=O)NCCc4ccc(Cl)cc4)c3c2)C1 (stereo unspecified)	-8.74% (inactive)	–
C=C1CCN(C(CC(C)C)C(=O)NCc2cc(OC)c(OC)c(OC)c2)S(=O)(=O)c2ccccc21 (stereo unspecified)	-6.11% (inactive)	–
O=C(O)c1ccc2c(c1)N(Cc1ccc(F)cc1)C(=O)c1ccccc1S2=O (stereo unspecified)	11.3% (inactive)	–
CCOC(=O)c1c(C)[nH]c(CCC(=O)NCCCN2CCN(c3cccc(Cl)c3)CC2)c1C	-21.8% (inactive)	–
O=C(c1ccc2c(c1)N(Cc1ccccc1)C(=O)c1ccccc1S2(=O)=O)N1CCC(Cc2ccccc2)CC1	8.32% (inactive)	–
CSc1ccc(CCNC(=O)c2cc(C)nc3c2c(C)nn3-c2cccc(F)c2)cc1	-41% (inactive)	–
Nc1ncnc2c1ncn2C1CC(O)C(CO)O1 (stereo unspecified)	-180% [at 56.9 µM] (inactive)	–
Cc1ccc2ccc3c(c2n1)NS(=O)(=O)c1ccccc1-3	-16.3% (inactive)	–
Cc1oc2ccc(O)c(CN3CCC(C)CC3)c2c1C(=O)Nc1ccccc1	15.4% (inactive)	–
Cc1cc(C)cc(NC(=O)c2cnc3sc(N4CCCC4)nn3c2=O)c1	-12.1% (inactive)	–
COc1ccccc1-c1nnc(SCC(N)=O)o1	11.9% (inactive)	–
Cc1ccccc1CSc1nc2c([nH]c3ccccc32)c(=O)n1C	4.27% (inactive)	–
Cc1ccc(-c2nn(CC(C)(C)C)c3ncnc(N)c23)cc1	117% [at 56.9 µM] (inactive)	–
Cc1cccc(C(=O)NCCc2nc3ccccc3n2Cc2ccccc2Cl)c1	-14.7% (inactive)	–
CCC1=Nc2cc(C(=O)NCC(C)c3ccccc3)ccc2Sc2ccc(C)cc21 (stereo unspecified)	-7.58% (inactive)	–

Structure (SMILES)	activity change, negative = inhibition	Potency
O=C(NCc1ccccc1)c1cccc(NC(=O)N2CCSc3ncccc32)c1	16.8% (inactive)	–
Cc1cc(OCC(=O)Nc2ncn[nH]2)c(C)c(C)c1Br	-27.4% (inactive)	–
Oc1cc2c(cc1O)CN(C(=S)NCCc1ccc(Cl)cc1)CCC2	–	inactive and 16.8 µM (active)
CCCNC(=O)C(CC)n1nc(CC)n2c(cc3oc(C)cc32)c1=O (stereo unspecified)	–	inactive
COc1ccc(Cc2nc3ccc(C(=O)NCc4ccccc4C)cc3o2)cc1	1.01% (inactive)	–
O=C(NCCCO)c1nn(-c2ccc(Cl)cc2)nc1CO	28% (inactive)	–
Cc1ccc(SCC(=O)Nc2ccc3oc(-c4ccccc4C)nc3c2)cc1	-0.0912% (inactive)	–
Cc1ccc(NC(=O)CCCn2c(=O)c3cccn3c3ccccc32)cc1Cl	7.61% (inactive)	–
COc1cccc(CNCCSc2nnnn2C)c1OCc1ccccc1Cl	-5.25% (inactive)	–
CC1CC2C3CCC4=CC(=O)C=C[C@]4(C)[C@@]3(F)[C@@H](O)C[C@]2(C)[C@@]1(O)C(=O)CO (stereo partly specified)	13.2% [at 56.9 µM] (inactive)	–
CCS(=O)(=O)N(C)[C@@H]1c2cc(C#N)ccc2OC(C)(C)[C@H]1O	-117% [at 56.9 µM] (inactive)	–
Cc1ccc(-n2c3nc(=O)[nH]c(=O)c-3cc3c(Cl)cccc32)cc1	-2.68% (inactive)	–
COc1cc(OC)cc(C(=O)Nc2c(C(=O)Nc3ccc(F)cc3)oc3ccccc23)c1	8% (inactive)	–
Cc1cccc(-n2c(SCC(N)=O)nc3c(oc4ccccc43)c2=O)c1	-0.746% (inactive)	–
O=C(Cn1nc(Cc2cccnc2)c2ccccc2c1=O)N1CCN(c2ccccc2F)CC1	15% (inactive)	–
COC(=O)c1cccc(Cn2nnc3sc4c(c3c2=O)CCC(C(C)(C)C)C4)c1 (stereo unspecified)	-10.7% (inactive)	–
COc1ccc(CNC(=O)c2cc3c(=O)[nH]c4ccccc4c3s2)cc1	-9.46% (inactive)	–
Cc1ccc(-c2onc(C)c2C)cc1S(=O)(=O)Nc1ccccn1	-2.85% (inactive)	–
COc1ccc(-n2c(SCC(N)=O)nc3c(oc4ccccc43)c2=O)cc1	-18.4% (inactive)	–

From PubChem BioAssay AID504845 (National Center for Advancing Translational Sciences (NCATS), 2011)
